Assay outcomes as filed in PubChem BioAssay.
HIF-2a block – blocks HIF-2a reporter activity; 786-0 RCC cells HIF-2a reporter, luciferase luminescence, overnight; inhibition, % at 18.8 µM; 0.72% of 360,000 active; AID 624352;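 active = inhibition of the luminescence signal of 40% or more relative to plate controls, in a single-dose primary screen at 18.75 µM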
TRPM1 prom inh – MITF TRPM1 promoter inhibition in SK-MEL-5 cells. 0.83% of 330,000 active. inhibition, % at 12.5 µM. AID 488899. SK-MEL-5 TRPM1 promoter luciferase, 24 h;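 active = mean inhibition across replicates of 60% or more, whatever share of single replicates reaches that level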
CF NFkB block – blocks PAF-induced NF-kB reporter in cystic fibrosis cells; KKLEB NF-kB-GFP reporter, GFP fluorescence overnight; inhibition, % at 5 µM; 0.86% of 360,000 active; AID 588850;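 active = at least 50% inhibition at 5 µM, scaled per plate between neutral and stimulator controls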;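 also: PAF is a Pseudomonas aeruginosa culture filtrate used as stimulus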
Peg3 prom inh – inhibitors of Peg3 promoter; HeLa PEG-Prom luciferase reporter, luminescence, overnight; AID 588405; inhibition, % at 20 µM; 1.7% of 360,000 active;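 active = inhibition of at least 50% at 20 µM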
CHOP inhibitor – blocks CHOP induction under ER stress; CHO-K1 CHOP-promoter luciferase, tunicamycin-induced, 15-18 h; 3.8% of 220,000 active; inhibition, % at 10 µM;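 active = compounds that reduced the stress-induced luciferase reporter signal by more than about 70% of percent inhibition, limit read from the data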
KKLEB tox – CF airway cell cytotoxicity counter-screen; KKLEB CF airway cells viability, ATPlite luminescence, overnight; hits give low values; cells stimulated with P. aeruginosa culture filtrate; activity change (cytotoxicity), % at 5 µM; 0.36% of 360,000 active; AID 602141;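 active = corrected activity change at or below -50% at 5 µM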
CHOP confirm – confirmation of CHOP induction inhibitors; shares compounds with CHOP inhibitor; CHO-CHOP promoter luciferase reporter, tunicamycin-induced, luminescence; inhibition, % at 10 µM; 45% of 2,100 active;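 active = mean of three repeat readings of reporter signal inhibition above a set limit, cut at about 70% in these data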
Hits are given with their value. A selection: hits, their analogues and other compounds. The true share with any hit is near 4.3%.

`Cc1cccc(OCC(=O)Nc2nonc2NC(=O)COc2cccc(C)c2)c1` gave HIF-2a block inactive, TRPM1 prom inh inactive, CF NFkB block inactive, Peg3 prom inh inactive, CHOP inhibitor inactive and KKLEB tox inactive.
`Cc1ccc(N=Cc2c(O)n(-c3ccc4c(c3)OCO4)c(=O)c3ccccc23)cc1` gave HIF-2a block inactive, TRPM1 prom inh inactive, CF NFkB block inactive, Peg3 prom inh inactive, CHOP inhibitor 101.8, KKLEB tox inactive and CHOP confirm inactive.
CCOC(=O)C1CCCCN1Cc1ccc(F)c(Br)c1 (configuration not stated) was read as HIF-2a block inactive, TRPM1 prom inh inactive, CF NFkB block inactive, Peg3 prom inh inactive, CHOP inhibitor 106.0, KKLEB tox inactive and CHOP confirm inactive.
For CCc1ccc2c(c1)C(c1ccc([N+](=O)[O-])cc1)=NNC(c1ccc(C)cc1)=N2 the results were HIF-2a block inactive, TRPM1 prom inh inactive, CF NFkB block inactive, Peg3 prom inh inactive, CHOP inhibitor 97, KKLEB tox inactive and CHOP confirm 83.
Screening Cc1ccc(NC(c2ccccc2)c2nc3ccccc3[nH]c2=O)cc1 (configuration not stated) returned HIF-2a block inactive, TRPM1 prom inh inactive, CF NFkB block inactive, Peg3 prom inh inactive, CHOP inhibitor 102, KKLEB tox inactive and CHOP confirm inactive.
`COc1cccc(N2CCN(c3ncnc4c3[nH]c3ccccc34)CC2C)c1` (configuration not stated) gave CHOP inhibitor 108.5 and CHOP confirm 116.8.
For O=C(Nc1ccc(OC(F)F)cc1)Nc1cccc(C(F)(F)F)c1 the results were HIF-2a block inactive, TRPM1 prom inh inactive, CF NFkB block 63, Peg3 prom inh inactive, CHOP inhibitor 110, KKLEB tox -52 and CHOP confirm 86.
`Cc1cc(C(=O)N/N=C/c2ccc(-c3cccc(Cl)c3Cl)o2)n[nH]1` gave HIF-2a block inactive, TRPM1 prom inh inactive, CF NFkB block inactive, Peg3 prom inh inactive, CHOP inhibitor 101, KKLEB tox inactive and CHOP confirm 73.
CC(C)c1cc(C(=O)N/N=C/c2c[nH]c3ccccc23)n[nH]1 was read as HIF-2a block inactive, TRPM1 prom inh inactive, CF NFkB block inactive, Peg3 prom inh inactive, CHOP inhibitor inactive and KKLEB tox inactive.
`COC1(OC)N=C(N)C2(C#N)C(c3ccc(F)cc3)C12C#N` (configuration not stated) gave HIF-2a block inactive, TRPM1 prom inh inactive, CF NFkB block inactive, Peg3 prom inh inactive, CHOP inhibitor inactive and KKLEB tox inactive.
`O=[N+]([O-])c1ccc(O)c(/C=N/Nc2ccccn2)c1` gave HIF-2a block inactive, TRPM1 prom inh 65, CF NFkB block 69, Peg3 prom inh inactive, CHOP inhibitor 105, KKLEB tox -65 and CHOP confirm inactive.
For CC(=O)Nc1ccc(-c2nnc(SCC(=O)c3ccc4c(c3)Cc3ccccc3-4)n2C)cc1 the results were HIF-2a block inactive, TRPM1 prom inh inactive, CF NFkB block inactive, Peg3 prom inh inactive, CHOP inhibitor 105.0, KKLEB tox inactive and CHOP confirm inactive.
`CCOC(=O)C1=C(Cc2ccc(F)cc2)C(=O)c2ccccc2C1=O` gave HIF-2a block inactive, TRPM1 prom inh inactive, CF NFkB block inactive, Peg3 prom inh inactive, CHOP inhibitor 108.0, KKLEB tox inactive and CHOP confirm inactive.
Screening O=C(N/N=C/c1cccc(F)c1)c1c(O)c2ccccc2[nH]c1=O returned HIF-2a block inactive, TRPM1 prom inh inactive, CF NFkB block 65, Peg3 prom inh inactive, CHOP inhibitor 104, KKLEB tox -64 and CHOP confirm 93.
`COc1ccc(S(=O)(=O)N2CCC(C(=O)N[C@H](C(=O)N3CCCCCC3)C(C)C)CC2)cc1` gave HIF-2a block inactive, TRPM1 prom inh inactive, CF NFkB block inactive, Peg3 prom inh inactive and KKLEB tox inactive.
`CC(=O)c1cccc(Nc2nc(-c3cccc([N+](=O)[O-])c3)cs2)c1` gave HIF-2a block inactive, TRPM1 prom inh inactive, CF NFkB block inactive, Peg3 prom inh inactive, CHOP inhibitor inactive and KKLEB tox inactive.
For CCN(CC)S(=O)(=O)c1cc(NC(=O)CCNC(=O)c2ccco2)ccc1C the results were HIF-2a block inactive, TRPM1 prom inh inactive, CF NFkB block inactive, Peg3 prom inh inactive and KKLEB tox inactive.
COc1ccc(OC)c(NC(=O)Nc2nnc(COCCO)s2)c1 was read as HIF-2a block inactive, CF NFkB block inactive, Peg3 prom inh inactive and KKLEB tox inactive.
